# Laboratory results taken from PubChem BioAssay (NCATS).
# Records with an inconclusive call do not appear. Where a call stands in place of a potency, no number is given. Activity calls are given as the source filed them. Calls come from the whole dose curve; as a rule, active = well fitted cell-killing curve with a large enough effect; inconclusive = small, poorly fitted or top-dose-only effect; inactive = flat fitted curve, though single readings scatter.
# Test: Cell Viability - LYMP1-002 - Assay at 40 hr (AID 994); note: nearly all actives have a fitted effect of over 60% in size
# Conditions: LYMP1-002 lymphoblastoid cell viability; series mostly up to 92.2 µM
# Excerpt: NIH Chemical Genomics Center [NCGC]
# NIH Molecular Libraries Screening Centers Network [MLSCN]
# National Institutes of Environmental Health Sciences [NIEHS]
# National Toxicology Program [NTP]
# We have developed a 1536-well cell-based assay for quantitative high throughput screening (qHTS) against a number of cell lines to determine in vitro cytotoxicity of small molecules. This particular assay uses a human lymphoblastoid cell line (LYMP1-002) purchased from Coriell Institute for Medical Research.
# NCGC Assay Protocol Summary:
# The CellTiter-Glo luminescent cell viability assay (Promega) is a homogeneous method to measure the number of viable cells in culture. The end point readout of this assay is based on quantitation of intracellular ATP, an indicator of metabolic activity, using the luciferase reaction. Luciferase catalyzes the oxidation of beetle Luciferin to oxyluciferin and light in the presence of ATP. The luminescent signal is proportional to amount of ATP present.
# Using the CellTiter-Glo luminescent cell viability assay, the amount of cellular ATP was measured in the lymphoblastoid cell line with complete culture medium following compound treatment for 40 hours. The assay was performed in opaque white Kalypsys 1536-well plates. In the screen, tetraoctylammonium bromide was used as positive control. Library compounds were measured for their ability to cause acute toxicity in the cell line, as reflected by a decrease in intracellular ATP levels, in a concentration-dependent manner. […] AC50 values were determined from concentration-response data modeled with the standard Hill equation.
# qHTS protocol for CellTiter Glo lymphoblastoid cellular assay
# [Step] [Parameter] [Value] [Description]
# 1. Reagent; 5 uL; 2500 lymphoblastoid cells/well
# 2. Time; 5 hr; 37 C incubation
# 4. Controls; 23 nL; Tetraoctylammonium bromide 6.4pM to 92 uM
# 5. Time; 40 hr; 37 C incubation
# 6. Reagent; 5 uL; CellTiter Glo reagent
# 7. Time; 30 min; Room Temperature
# 8. Detection; Luminescence; Viewlux plate reader
# Keywords: cell viability, cytotoxicity, lymphoblastoid cell line, luminescence, NTPHTS, NTPHTS_NCGC, NIEHS, DSSTox, MLSMR, MLSCN, NIH Roadmap, qHTS, NCGC
row,SMILES,Potency
1,CCCCCCCCCc1ccc(O)cc1,inactive
2,ClC(Cl)=C(c1ccc(Cl)cc1)c1ccc(Cl)cc1,inactive
3,Oc1ccc(Cl)cc1Cl,inactive
4,CC(=O)[O-].CC(=O)[O-].O.O.O.[Pb+2],inactive
5,COC1=CC(=O)OC(CCc2ccccc2)C1 (stereo not given),inactive
6,Cc1cccc([N+](=O)[O-])c1,inactive
7,CC(Cl)Cl,inactive
8,C[N+](C)(C)Cc1ccccc1,inactive
9,CCNc1nc(Cl)nc(NC(C)C)n1,inactive
10,Nc1ccccc1Cl,inactive
11,COC(=O)NC(=S)Nc1ccccc1NC(=S)NC(=O)OC,inactive
12,CCOP(=S)(OCC)SCSC(C)(C)C,inactive
13,Cc1ccccc1N,inactive
14,ClC(Cl)(Cl)c1ccccc1,inactive
15,Clc1nc(Cl)nc(Nc2ccccc2Cl)n1,inactive
16,CCCCOCCOP(=O)(OCCOCCCC)OCCOCCCC,inactive
17,COc1ccc(N)cc1,inactive
18,CC(C)(C)OO,inactive
19,NC(=S)Nc1ccccc1,inactive
20,c1ccc(-c2ccccc2)cc1,inactive

row,SMILES,Potency
1,C=CC(N)=O,inactive
2,C=CC(C)=O,inactive
3,C1CCC2CCCCC2C1 (stereo not given),inactive
4,C[C@]12CC[C@H]3[C@@H](CCC4=CC(=O)CC[C@@]43C)[C@@H]1CC[C@@H]2O,inactive
5,CCOP(=S)(OCC)Oc1ccc([N+](=O)[O-])cc1,inactive
6,CNC(=O)O/N=C/C(C)(C)SC,inactive
7,O=C(Cl)C(Cl)(Cl)Cl,inactive
8,C/C=C/c1ccc2c(c1)OCO2,inactive
9,C=CC(=O)OCC,inactive
10,Cc1ccc(O)c(C)c1,inactive
11,O=C(O)COc1ccc(Cl)cc1Cl,inactive
12,C=C(Cl)Cl,inactive
13,C=C(C)C#N,inactive
14,c1ccc2c(c1)CCCC2,inactive
15,C=CCc1ccc(OC)cc1,inactive
16,CCCC(=O)Cl,inactive
17,CCN(CC)c1ccccc1,inactive
18,OCC1CO1 (stereo not given),inactive
19,Brc1ccccc1,inactive
20,C=CC(=C)C,inactive
